About 7,900 targets were measured; listed, in parts, are those with a hit and a random draw of the rest. About 0.6% of all pairs of compound and target were hits.
Key:
Assay in all cases: log2 fold change, soluble protein after heating vs DMSO (PISA); higher = thermal stabilisation; K562 cells, 10 uM, 30 min; active = over 0.2 and 3.5 SD of the protein, either way, in both replicates (recomputed)
[1] = compound: CN1CCN(CCOc2cc(OC3CCOCC3)c3c(Nc4c(Cl)ccc5c4OCO5)ncnc3c2)CC1 [saracatinib]
Summary of the method: (§1)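 For each measurement, 10 μM compound was applied for 30 min to K562 cells at 2×10^6 cells/mL. Aliquots were heated for 3 min across 48°C-58°C, pooled, and extracted in PBS with 0.5% NP-40 at 4°C; the supernatant after 21,000xg for 90 min was soluble protein. This was quantified by TMTpro 16plex LC-MS/MS with channel sums equalised, and thermal stability was reported relative to control samples from duplicates, on a log2 fold-change scale.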

[2] = compound: CN1CC[C@H](c2c(O)cc(O)c3c(=O)cc(-c4ccccc4Cl)oc23)[C@H](O)C1 [alvocidib]
Summary of the method: as §1

[3] = compound: CN1CCc2c(c3ccccc3n2Cc2ccc(C(=O)NO)cc2)C1 [Tubastatin A]
Summary of the method: as §1

[4] = compound: CNC(=O)C1=CC=CC=C1NC2=NC(=NC=C2Cl)NC3=C(C=C(C=C3)N4CCOCC4)OC
Summary of the method: as §1

[5] = compound: CNC(=O)c1ccc(Nc2ncc(C(F)(F)F)c(NCc3nccnc3N(C)S(C)(=O)=O)n2)cc1 [defactinib]
Summary of the method: as §1

[6] = compound: CNCc1ccc(-c2[nH]c3cc(F)cc4c3c2CCNC4=O)cc1 [rucaparib]
Summary of the method: as §1

[7] = compound: CNc1nc(-c2ccc3c(N)n[nH]c3c2)cc(N2C[C@@H](C(=O)NC3CCCCC3)CC[C@H]2C)n1
Summary of the method: as §1

[8] = compound: COC(=O)N[C@@H](C)CNc1nccc(-c2cn(C(C)C)nc2-c2cc(Cl)cc(NS(C)(=O)=O)c2F)n1 [encorafenib]
Summary of the method: as §1

[9] = compound: COC(=O)[C@H](CCSC)NC(=O)C1=C(C=C(C=C1)NC[C@H](CS)N)C2=CC=CC=C2
Summary of the method: as §1

[10] = compound: CN1CCN(c2nc(C3=C(c4c[nH]c5ccccc45)C(=O)NC3=O)c3ccccc3n2)CC1 [sotrastaurin]
Summary of the method: as §1

Measured: log2 fold change

CCND3 (UniProt P30281)
UniProt P30281, sequence (P30281 whole entry, looked up): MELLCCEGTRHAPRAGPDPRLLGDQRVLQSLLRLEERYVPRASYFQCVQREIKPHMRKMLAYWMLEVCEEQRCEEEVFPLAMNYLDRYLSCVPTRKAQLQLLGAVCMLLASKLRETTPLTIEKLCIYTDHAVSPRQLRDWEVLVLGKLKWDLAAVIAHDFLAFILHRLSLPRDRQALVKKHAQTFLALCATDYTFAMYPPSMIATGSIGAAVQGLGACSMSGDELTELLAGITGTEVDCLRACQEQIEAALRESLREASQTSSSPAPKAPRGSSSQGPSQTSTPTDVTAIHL
inactive: [1] 0.03 | [2] 0.008 | [3] 0.242 | [4] -0.018 | [5] -0.037 | [6] 0.113 | [7] -0.067 | [8] -0.11 | [9] 0

CCNL1 (UniProt Q9UK58)
inactive: [4] -0.179

CCDC57 (UniProt Q2TAC2)
inactive: [10] 0.059 | [2] -0.055 | [3] 0.026 | [4] 0.04 | [5] 0.02 | [6] -0.15 | [8] 0.041 | [9] 0.007

CFAP47 (UniProt Q6ZTR5)
inactive: [1] 0.001 | [5] -0.063 | [6] -0.062 | [7] -0.142 | [8] -0.173 | [9] 0.084

COMMD3-BMI1 (UniProt R4GMX3)
inactive: [10] -0.024 | [2] 0.05 | [3] -0.074

CARD9 (UniProt Q9H257)
inactive: [4] 0.388

CA1 (UniProt E5RIF9)
inactive: [1] 0.272 | [3] -0.178 | [5] -0.09 | [7] 0.093 | [9] -0.129

CD68 (UniProt P34810)
inactive: [10] -0.031 | [4] 0.043

CDCA2 (UniProt Q69YH5)
UniProt Q69YH5, sequence (Q69YH5 whole entry, looked up): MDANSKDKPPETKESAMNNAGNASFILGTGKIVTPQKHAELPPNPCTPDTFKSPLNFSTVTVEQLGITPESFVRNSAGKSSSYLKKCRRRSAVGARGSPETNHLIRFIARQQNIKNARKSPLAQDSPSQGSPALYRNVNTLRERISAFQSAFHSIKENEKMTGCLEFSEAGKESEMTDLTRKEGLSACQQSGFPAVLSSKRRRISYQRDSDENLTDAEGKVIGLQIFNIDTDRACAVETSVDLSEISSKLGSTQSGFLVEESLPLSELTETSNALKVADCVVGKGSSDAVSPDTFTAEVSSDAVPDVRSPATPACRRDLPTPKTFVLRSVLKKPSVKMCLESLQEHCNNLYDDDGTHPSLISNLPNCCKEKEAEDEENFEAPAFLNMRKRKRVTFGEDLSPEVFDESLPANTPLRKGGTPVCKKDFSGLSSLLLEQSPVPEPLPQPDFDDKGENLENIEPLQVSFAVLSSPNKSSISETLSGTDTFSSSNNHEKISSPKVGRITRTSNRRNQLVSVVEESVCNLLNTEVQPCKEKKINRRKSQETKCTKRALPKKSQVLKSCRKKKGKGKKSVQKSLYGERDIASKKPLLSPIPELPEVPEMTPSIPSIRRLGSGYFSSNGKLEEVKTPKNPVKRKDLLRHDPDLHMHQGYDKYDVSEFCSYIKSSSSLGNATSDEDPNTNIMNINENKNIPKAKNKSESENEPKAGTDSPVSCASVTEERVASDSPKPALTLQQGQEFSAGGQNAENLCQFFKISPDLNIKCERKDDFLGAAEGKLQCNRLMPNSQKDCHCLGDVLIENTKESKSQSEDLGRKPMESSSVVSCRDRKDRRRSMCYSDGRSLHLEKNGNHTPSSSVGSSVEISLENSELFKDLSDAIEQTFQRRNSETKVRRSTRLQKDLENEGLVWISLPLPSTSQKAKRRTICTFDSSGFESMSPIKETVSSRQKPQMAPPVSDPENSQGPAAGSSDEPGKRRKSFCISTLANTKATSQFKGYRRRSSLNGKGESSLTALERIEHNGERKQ
inactive: [10] -0.148 | [2] 0.008 | [3] 0.217 | [4] -0.152 | [5] -0.063 | [6] 0.011 | [8] 0.318 | [9] -0.03

CPNE5 (UniProt Q9HCH3)
UniProt Q9HCH3, sequence (Q9HCH3 whole entry, looked up): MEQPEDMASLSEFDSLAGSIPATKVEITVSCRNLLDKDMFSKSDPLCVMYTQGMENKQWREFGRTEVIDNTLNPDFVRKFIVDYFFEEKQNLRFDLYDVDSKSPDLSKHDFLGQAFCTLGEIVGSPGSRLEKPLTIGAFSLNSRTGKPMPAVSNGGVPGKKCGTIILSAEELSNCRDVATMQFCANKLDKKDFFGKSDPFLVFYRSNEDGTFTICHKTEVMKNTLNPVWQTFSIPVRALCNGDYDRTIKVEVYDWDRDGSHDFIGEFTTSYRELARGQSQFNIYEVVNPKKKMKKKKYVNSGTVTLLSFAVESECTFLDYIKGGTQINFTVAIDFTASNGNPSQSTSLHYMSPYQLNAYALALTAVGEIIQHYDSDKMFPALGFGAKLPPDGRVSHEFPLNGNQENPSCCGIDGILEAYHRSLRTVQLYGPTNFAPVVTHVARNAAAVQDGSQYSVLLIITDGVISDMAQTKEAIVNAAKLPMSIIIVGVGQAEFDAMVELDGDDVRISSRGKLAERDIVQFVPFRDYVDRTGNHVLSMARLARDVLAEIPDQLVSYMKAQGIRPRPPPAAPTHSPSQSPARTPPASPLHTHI
inactive: [2] 0.134 | [3] 0.082 | [4] 0.049

CHST10 (UniProt O43529)
inactive: [10] -0.01 | [2] -0.106 | [3] -0.037 | [4] 0.035

COPS3 isoform 2 (UniProt Q9UNS2)
UniProt Q9UNS2, sequence (Q9UNS2 whole entry, looked up): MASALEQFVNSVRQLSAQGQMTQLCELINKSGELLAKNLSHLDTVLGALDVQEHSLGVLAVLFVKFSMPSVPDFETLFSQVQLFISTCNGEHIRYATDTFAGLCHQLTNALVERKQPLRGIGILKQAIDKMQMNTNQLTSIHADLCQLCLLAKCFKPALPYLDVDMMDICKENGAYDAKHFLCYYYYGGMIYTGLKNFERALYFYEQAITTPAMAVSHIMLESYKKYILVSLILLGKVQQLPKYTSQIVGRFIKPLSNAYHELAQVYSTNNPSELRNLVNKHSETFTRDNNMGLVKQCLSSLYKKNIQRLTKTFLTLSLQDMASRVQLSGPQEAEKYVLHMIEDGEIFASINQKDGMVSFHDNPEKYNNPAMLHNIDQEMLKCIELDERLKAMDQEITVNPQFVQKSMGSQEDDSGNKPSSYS
inactive: [10] 0.134 | [3] -0.005 | [5] 0.109 | [6] -0.055 | [8] -0.041 | [9] 0.059

CLCN5 isoform 2 (UniProt P51795)
inactive: [1] -0.001 | [2] -0.032 | [3] -0.006 | [4] 0.009 | [5] -0.033 | [6] 0.097 | [7] -0.116 | [8] 0.075 | [9] -0.025

CLINT1 (UniProt Q14677)
UniProt Q14677, sequence (Q14677 whole entry, looked up): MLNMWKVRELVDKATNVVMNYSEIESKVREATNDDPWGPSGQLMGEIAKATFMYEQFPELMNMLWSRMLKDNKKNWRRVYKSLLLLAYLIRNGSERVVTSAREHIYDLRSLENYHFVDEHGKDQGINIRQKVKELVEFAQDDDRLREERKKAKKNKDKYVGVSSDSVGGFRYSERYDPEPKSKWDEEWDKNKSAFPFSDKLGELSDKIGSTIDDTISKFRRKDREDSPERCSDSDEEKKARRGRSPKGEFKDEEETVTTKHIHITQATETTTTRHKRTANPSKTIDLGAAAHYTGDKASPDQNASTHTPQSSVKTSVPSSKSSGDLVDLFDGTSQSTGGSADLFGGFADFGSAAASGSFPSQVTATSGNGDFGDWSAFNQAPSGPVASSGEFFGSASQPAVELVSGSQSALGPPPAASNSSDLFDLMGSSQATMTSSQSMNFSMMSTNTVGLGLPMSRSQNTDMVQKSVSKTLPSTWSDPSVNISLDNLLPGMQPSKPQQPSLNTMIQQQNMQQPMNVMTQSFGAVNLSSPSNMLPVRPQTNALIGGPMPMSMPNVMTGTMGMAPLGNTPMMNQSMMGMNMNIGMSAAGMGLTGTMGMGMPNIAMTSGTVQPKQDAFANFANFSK
inactive: [1] -0.003 | [2] -0.112 | [3] -0.029 | [5] -0.002 | [6] 0.128 | [7] -0.062 | [8] -0.045 | [9] 0.036

CASP7 isoform 3 (UniProt P55210)
UniProt P55210, sequence (P55210 whole entry, looked up): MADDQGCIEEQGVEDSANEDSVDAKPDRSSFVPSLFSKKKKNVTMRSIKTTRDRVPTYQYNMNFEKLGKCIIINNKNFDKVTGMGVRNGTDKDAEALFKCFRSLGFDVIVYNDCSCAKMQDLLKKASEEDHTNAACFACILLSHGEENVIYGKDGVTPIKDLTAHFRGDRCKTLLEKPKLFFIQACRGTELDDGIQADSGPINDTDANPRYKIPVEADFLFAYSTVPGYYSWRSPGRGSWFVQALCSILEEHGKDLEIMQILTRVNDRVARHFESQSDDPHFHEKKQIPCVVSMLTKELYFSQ
inactive: [1] 0.185 | [4] 0.151 | [6] -0.013 | [7] 0.254 | [8] 0.014

CDC25B isoform 4 (UniProt P30305)
UniProt P30305, sequence (P30305 whole entry, looked up): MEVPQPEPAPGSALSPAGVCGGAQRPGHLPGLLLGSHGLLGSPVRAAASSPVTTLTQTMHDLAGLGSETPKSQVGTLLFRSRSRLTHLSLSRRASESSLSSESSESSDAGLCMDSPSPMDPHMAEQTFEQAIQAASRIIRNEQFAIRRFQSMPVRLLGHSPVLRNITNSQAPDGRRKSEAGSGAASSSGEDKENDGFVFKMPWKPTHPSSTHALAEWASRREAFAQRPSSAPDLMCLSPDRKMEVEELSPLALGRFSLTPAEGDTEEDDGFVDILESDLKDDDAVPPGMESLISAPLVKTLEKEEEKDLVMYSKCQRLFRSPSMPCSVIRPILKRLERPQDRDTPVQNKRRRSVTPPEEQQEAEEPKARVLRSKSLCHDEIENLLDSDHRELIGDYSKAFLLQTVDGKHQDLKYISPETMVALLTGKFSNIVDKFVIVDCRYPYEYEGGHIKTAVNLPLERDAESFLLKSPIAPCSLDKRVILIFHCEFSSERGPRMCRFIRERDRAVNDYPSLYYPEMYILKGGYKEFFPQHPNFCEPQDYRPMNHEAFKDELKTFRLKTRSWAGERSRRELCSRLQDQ
inactive: [10] -0.018 | [2] -0.031 | [4] -0.019 | [5] -0.25 | [6] 0.054 | [8] -0.059 | [9] 0.087

CDK2AP2 (UniProt O75956)
UniProt O75956, sequence (O75956 whole entry, looked up): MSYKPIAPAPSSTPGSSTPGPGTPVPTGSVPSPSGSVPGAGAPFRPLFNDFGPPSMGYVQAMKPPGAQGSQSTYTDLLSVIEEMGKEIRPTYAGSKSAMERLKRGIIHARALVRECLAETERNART
inactive: [2] -0.048 | [4] -0.092 | [6] 0.134 | [8] -0.038

CNOT4 isoform 9 (UniProt O95628)
inactive: [1] 0.077 | [2] 0 | [3] -0.027 | [4] 0.187 | [5] -0.129 | [6] -0.057 | [7] -0.021 | [8] -0.05 | [9] 0.038

CNN1 (UniProt P51911)
UniProt P51911, sequence (P51911 whole entry, looked up): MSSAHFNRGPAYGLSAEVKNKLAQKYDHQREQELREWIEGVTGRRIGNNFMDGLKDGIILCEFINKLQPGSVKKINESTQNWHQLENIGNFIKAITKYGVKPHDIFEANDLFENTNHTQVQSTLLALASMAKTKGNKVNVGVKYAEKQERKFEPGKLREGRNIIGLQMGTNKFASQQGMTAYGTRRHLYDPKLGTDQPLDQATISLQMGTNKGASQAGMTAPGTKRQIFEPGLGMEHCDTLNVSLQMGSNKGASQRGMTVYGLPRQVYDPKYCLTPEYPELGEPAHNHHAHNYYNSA
inactive: [10] 0.15 | [2] -0.115 | [3] 0.126 | [5] -0.028 | [6] 0.102 | [8] -0.046 | [9] 0.043

CKS2 (UniProt P33552)
UniProt P33552, sequence (P33552 whole entry, looked up): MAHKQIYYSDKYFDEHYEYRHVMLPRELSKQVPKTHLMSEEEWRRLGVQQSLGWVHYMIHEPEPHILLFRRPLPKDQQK
inactive: [1] -0.044 | [3] 0.031 | [6] 0.025 | [7] -0.101 | [8] 0.078

CRTC2 (UniProt Q53ET0)
inactive: [10] -0.09 | [3] -0.031 | [4] -0.269 | [5] -0.218 | [6] 0.053 | [8] -0.026 | [9] -0.103

CLN3 (UniProt Q13286)
UniProt Q13286, sequence (Q13286 whole entry, looked up): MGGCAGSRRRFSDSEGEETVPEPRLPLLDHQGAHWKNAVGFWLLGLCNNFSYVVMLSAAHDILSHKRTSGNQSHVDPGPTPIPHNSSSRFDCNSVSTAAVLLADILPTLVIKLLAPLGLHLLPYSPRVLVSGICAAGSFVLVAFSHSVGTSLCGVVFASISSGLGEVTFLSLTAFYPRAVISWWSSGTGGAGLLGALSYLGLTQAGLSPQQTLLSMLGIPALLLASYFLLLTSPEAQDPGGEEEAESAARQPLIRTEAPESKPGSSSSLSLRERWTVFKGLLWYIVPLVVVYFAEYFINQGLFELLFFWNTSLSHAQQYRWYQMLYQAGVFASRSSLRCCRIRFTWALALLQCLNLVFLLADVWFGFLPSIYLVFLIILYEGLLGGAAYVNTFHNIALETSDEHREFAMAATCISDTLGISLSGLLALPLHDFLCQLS
inactive: [1] 0.046 | [2] 0.107 | [3] 0.065 | [4] 0.004 | [5] -0.039 | [6] 0.082 | [7] -0.097 | [8] -0.053 | [9] 0.149

Reference: the supplement of paper PMC10849652
